Our source for the growth inhibition values is PubChem BioAssay (NCI).

This is part of a sample that, as a whole, favours compounds with a hit. Of some 79,000 tested, about 15% had one in any assay. Activity calls are given as the source filed them. Cut-off read from the data, not from the text of the source: active = growth inhibition above about 70%; inactive = the rest.

This experiment can be described thus: NCI Yeast Anticancer Drug Screen. Data for the cln2 rad14 strain (AID 165).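 Note: 0% = growth equal to vehicle treated cultures.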 The conditions noted are these: S. cerevisiae cln2 rad14 strain, at 5.0 µM (retest, dose inferred, filed as 0.5), hits give high values. The procedure, abridged:
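Strain: cln2 rad14 yeast, altered in cell cycle control and DNA damage repair. Read-out: growth inhibition vs vehicle.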
With `CCCCCCCCCCCCCCOC(=O)C(N)Cc1ccc(O)cc1` (stereo not given), the growth inhibition was 1% (inactive).

As to `CN(C)c1ccc(C(O)(Cc2cccc(C#N)c2)c2ccc(N(C)C)cc2)cc1`, the growth inhibition is -2% (inactive).

Consider `O=C(NNC(=O)c1cccc(C(=O)NNC(=O)c2ccc(Cl)c(Cl)c2)n1)c1ccc(Cl)c(Cl)c1`, for which the growth inhibition is 54% (inactive).

Turning to `C=C1C(=O)O[C@H]2[C@H](OC(C)=O)[C@@H](C)CCC/C(C)=C/CC[C@@]3(C)O[C@@H]3C[C@@H]12`, the growth inhibition was 3% (inactive).

For `O=C(c1ccccc1)C1OC1c1ccccc1Cl` (stereo not given), the growth inhibition is 4% (inactive).

With `[N-]=[N+]=Nc1ccc(SSCCC(=O)ON2C(=O)CCC2=O)cc1`, the growth inhibition was 4% (inactive).

In the case of `Cc1cc(N(CCC#N)CCC#N)ccc1/C(N=Nc1cccc([N+](=O)[O-])c1)=N/NC(=O)c1cc(Cl)ccc1O`, the growth inhibition is -1% (inactive).

For `CC(C)/C(Cl)=N\OC(=O)Nc1ccc(S(N)(=O)=O)cc1`, the growth inhibition was 21% (inactive).

`CCCCCCCCCCCCCC(=O)OCC(O)CO` (stereo not given): the growth inhibition was 7% (inactive).

On to `O=C1C=CC(=O)N1C1CCCCC1`, for which the growth inhibition was 30% (inactive).

Turning to `CCCCCCCCCCCC(=O)OCC1OC(n2cc(F)c(=O)[nH]c2=O)C(N)C(O)C1O` (stereo not given), the growth inhibition is 22% (inactive).

As for `CN(C)c1ccc(C2C=C(c3ccccc3)Oc3ccccc32)cc1` (stereo not given), the growth inhibition is 92% (active).

For the molecule `CS(=O)(=O)OCCN(CCOS(C)(=O)=O)c1ccc(C=Nc2cccc(Cl)c2)cc1`, the growth inhibition is 17% (inactive).

As to `O=C1C(=O)N(c2cc(Cl)ccc2Cl)C(=O)C(=O)C1c1nc2ccccc2o1`, the growth inhibition is 10% (inactive).

With `CC1=NC(=Cc2ccc(Cl)cc2)C(=O)N1n1c(-c2ccccc2)nc2ccccc2c1=O`, the growth inhibition was -24% (inactive).

For the molecule `C/C(=N/Nc1ccc([N+](=O)[O-])cc1[N+](=O)[O-])C1=CCC(C(C)(C)C)CC1` (stereo not given), the growth inhibition is 4% (inactive).

Turning to `Cc1ccc(C)c(N2C(=O)C(=O)C(c3nc4ccccc4o3)/C(=N\NC(=O)c3ccccc3O)C2=O)c1` (stereo not given), the growth inhibition is 8% (inactive).

With `O=C(/C=C/C=C/c1ccccc1)c1ccco1`, the growth inhibition is 4% (inactive).

As to `O=C1CCC(=O)c2c1c(O)c1ccncc1c2O`, the growth inhibition was 11% (inactive).

Regarding `CNC(=O)OC(C)CN1c2ccccc2Sc2ccc(Cl)cc21` (stereo not given), the growth inhibition is 19% (inactive).

Regarding `c1coc(C2=Nc3cccc4cccc(c34)N2)c1`, the growth inhibition is 4% (inactive).

For `CCOC(=O)[C@]12CCC[C@@]1(O)NC(=O)c1cnccc12`, the growth inhibition is -1% (inactive).

Consider `Cc1cccc(C)c1N1C(=O)C2Nc3ccccc3SC2C1=O` (stereo not given), for which the growth inhibition is 2% (inactive).

For `CCc1cccc(C(C)(C)C)c1NC(=S)N/C=C(\c1ccccc1)S(=O)Cc1ccccc1` (stereo not given), the growth inhibition is -15% (inactive).

With `CC(=O)Nc1ccc(-c2cnc3ccccc3c2)cc1`, the growth inhibition is -5% (inactive).

As to `OCC(CO)C1c2cccc3ccc4cccc1c4c23`, the growth inhibition is -6% (inactive).

Regarding `O=C1CC(=S)NC(=S)N1`, the growth inhibition was -5% (inactive).

Turning to `Cc1c2ccnc(C(N)=O)c2c(C)c2c1[nH]c1ccccc12`, the growth inhibition was 11% (inactive).

For `CCC(=O)Sc1ccccc1C(=O)Nc1ccc(Cl)cc1`, the growth inhibition was 23% (inactive).

Turning to `O=C(O)c1c(Cl)c(Cl)c(Cl)c(Cl)c1-c1c2cc(I)c(=O)c(I)c-2oc2c(I)c(O)c(I)cc12`, the growth inhibition was 98% (active).

As for `C=C/C=C/CC=C`, the growth inhibition is -45% (inactive).

Turning to `Cc1ccccc1N1CCN(c2c3c(nc4ccccc24)CCCCC3)CC1`, the growth inhibition was -3% (inactive).

As for `N/N=C(\N)c1ccc2ccc3cccnc3c2n1`, the growth inhibition is -7% (inactive).

As to `CCCCCC(CCCCC)C(=O)O`, the growth inhibition was -11% (inactive).

As to `O=Cc1cc(S(=O)(=O)c2ccc(O)c(C=O)c2)ccc1O`, the growth inhibition is 23% (inactive).

On to `Cc1ccc(C)c(N2C(=O)C(=O)C(c3nc4ccccc4o3)C(=O)C2=O)c1`, for which the growth inhibition was 30% (inactive).

Regarding `COC(=O)c1cc(C)c2sc3ccccc3c2c1C`, the growth inhibition is -8% (inactive).

Consider `O=C1NC(=O)N(c2ccc(Cl)c(Cl)c2)C1=O`, for which the growth inhibition is -4% (inactive).

Consider `Clc1ccc2oc(N3CCCCC3)nc2c1`, for which the growth inhibition is 2% (inactive).

Turning to `Cc1ccc(N=NC(C(=O)c2ccccc2)C(=O)c2ccccc2)cc1`, the growth inhibition was 7% (inactive).
